Screens deposited in PubChem by The Scripps Research Institute Molecular Screening Center.
DAX1 inh-1: inhibitors of DAX1 repression of SF-1 activated StAR promoter; HEK293T StAR-luciferase reporter, SF-1/DAX-1 repression relief; inhibition, % at 6.8 µM; hit rate 1.1% among 370,000; AID 652010;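 active = inhibition above the mean over all tested compounds plus 3 SD, cut at about 3.6% in these data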;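 also: 0% = DAX-1 cells with DMSO and 100% = cells lacking DAX-1 with DMSO; higher inhibition means more luminescence from relief of DAX-1 repression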
hgDAF-12 ag: agonists of H. glycines DAF-12 nuclear receptor; activation, % at 6.8 µM; hit rate 1.8% among 370,000; HEK293 GAL4-hgDAF12 UAS-luciferase reporter, agonist luminescence; normalized to butyrate control; AID 687014;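 active = activation above a cutoff set at the mean of all screened compounds plus 3 SD, cut at about 10% in these data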;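 also: 0% = DMSO wells and 100% = sodium butyrate wells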
DAX1 inh-2: inhibitors of human orphan nuclear receptor DAX1 (NR0B1); P51843; HEK293 Gal4-DAX1 luciferase reporter, luminescence; inhibition, % at 6.75 µM; hit rate 0.99% among 340,000; AID 504766;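 active = inhibition above the mean over all tested compounds plus 3 SD, cut at about 4.2% in these data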;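 also: 0% = DAX1-transfected cells with DMSO and 100% = empty-vector control cells with DMSO; inhibition shows as a rise in luminescence from relieved DAX1 repression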
Target sequence (P51843 207-470 limits assumed): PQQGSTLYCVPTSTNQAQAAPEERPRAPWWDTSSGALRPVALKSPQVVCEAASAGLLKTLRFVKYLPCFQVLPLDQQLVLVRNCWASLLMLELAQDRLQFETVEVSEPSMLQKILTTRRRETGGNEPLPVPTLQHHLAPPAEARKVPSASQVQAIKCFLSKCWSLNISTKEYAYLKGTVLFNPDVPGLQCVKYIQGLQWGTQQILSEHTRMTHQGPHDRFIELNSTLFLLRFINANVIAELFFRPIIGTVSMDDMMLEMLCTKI
hcDAF12 agonist: H. contortus DAF-12 activation, primary screen | AID 652067 | HEK293 hcDAF-12 lit1-tk-luc reporter, luminescence; 0% DMSO, 100% Δ7-dafachronic acid | activation, % at 6.8 µM | hit rate 1.4% among 370,000;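 active = activation above the mean of all tested compounds plus 3 SD, cut at about 5.5% in these data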;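 also: 100% = response to 3 µM Δ7-dafachronic acid high control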
ssDAF-12 act: S. stercoralis DAF-12 activation, primary screen; HEK293 ssDAF-12/GRIP1 lit1-tk-luc reporter, luminescence; % of 3 µM dafachronic acid response; activation, % at 6.8 µM; hit rate 1% among 370,000;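 active = activation above the mean over all tested compounds plus 3 SD, cut at about 0.9% in these data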;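 also: 0% = DMSO-only wells and 100% = 3 µM delta7-dafachronic acid wells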
Active calls of the source: *; x = not tested or not shown. A selection: hits, their analogues and other compounds. The true share with any hit is near 4.1%.

SMILES	DAX1 inh-1	hgDAF-12 ag	DAX1 inh-2	hcDAF12 agonist	ssDAF-12 act
COC(=O)c1ccc2nc(-c3ccc(S(C)(=O)=O)cc3)cn2c1	0.1	-0.5	3.9	0.2	-1.5
Cc1cc2c(s1)c1cnn(Cc3c(Cl)ccc(C)c3F)c(=O)c1n2C	x	-4.0	x	-1.6	-1.4
CCC[C@H]1[C@@H](OC(=O)NCc2ccc(C)cc2)CC[C@@]23CCCN2C(=O)CCC[C@@H]13	x	2.9	x	-0.7	-2.1
O=C(Nc1nc2ccc(Cl)cc2s1)c1ccc(Br)o1	0.7	5.7	1.1	0.1	-1.1
Clc1ccc(-c2nc3c4ccccc4ccn3c2Cc2cccc(Cl)c2)cc1	0.8	7.0	x	5.9*	0.9
COc1ccc(NC(=O)C(c2cc3ccccc3o2)n2c(=O)c(-c3cc4ccccc4[nH]3)nc3ccccc32)cc1 (configuration not stated)	0.4	3.2	x	5.8*	1.3*
CCOC(=O)c1ccc(N/C=C/C(=O)c2ccc(OC)cc2)cc1	0.6	0.2	3.2	-0.7	-0.7
COc1ccc2c(c1)CNC2CS(=O)(=O)NCC(C)C (configuration not stated)	-0.4	-0.7	x	-1.6	-0.7
COc1ccc(-c2nnc(SCC(=O)N3CCCC3)o2)c(OC)c1	0.7	11.9*	1.5	1.8	-1.0
O=C(Nc1ccc([N+](=O)[O-])cc1)c1ccc(S(=O)(=O)N2CCCC2)cc1	-0.3	-3.0	-1.9	-2.7	-1.6
O=[N+]([O-])c1ccc(COc2ccccc2CO)cc1	2.2	7.3	x	0.5	-1.0
COc1cc(Cl)cc(/C=C/c2ccc3cccc(O)c3n2)c1OC	0.6	1.3	0.6	-0.1	-0.9
Nc1n[nH]c2cc(=O)n(-c3cccc(C(F)(F)F)c3)nc12	0.1	-1.4	-1.8	2.0	-1.6
OCCNc1nc(-c2ccccc2)nc2ccccc12	-0.5	5.1	-0.2	0.7	1.1*
O=C(O)c1ccc(-c2nnc(-c3ccccc3)o2)cc1	1.2	8.2	1.7	4.8	1.0*
Cc1cccnc1NC(=O)C(C)N1C(=O)c2ccccc2C1=O (configuration not stated)	0.0	0.9	7.5*	0.3	-0.8
Cc1ccccc1Cn1cc(CN2[C@@H](Cc3ccccc3)COc3cc(Br)ccc3S2(=O)=O)nn1	-0.2	-1.9	x	0.1	-0.7
O=C(CSc1cc(Cl)ccc1Cl)NC1CCCC1	-0.3	1.4	5.4*	-0.9	-0.2
CC(C)(C)NC(=O)c1ccccc1-c1nc2ccccc2s1	-0.8	-0.2	-0.2	1.3	1.6*
C=CCc1ccc(OCCCCOc2ccc(C(=O)O)cc2)c(OC)c1	0.2	2.5	x	-1.9	3.8*
CC(=O)Nc1ccc2c(c1)OCCOCCOc1cc(NC(C)=O)ccc1OCCOCCOCCO2	-0.9	-2.0	x	-2.7	-0.3
O=C(O)c1ccc(/C=N/NC(=O)c2ccc(F)cc2)cc1	0.1	-1.0	1.1	0.8	-0.9
Cc1cccc(NC(=O)C2CCCN2S(=O)(=O)c2cccc3cccnc23)c1C (configuration not stated)	-0.4	-1.7	x	-1.5	-1.9
CC(C)(C)c1ccc(-c2nnc(SCc3ccccc3)n2Cc2ccco2)cc1	-1.6	-3.6	x	-0.9	-2.0
CS(=O)(=O)N(CC(=O)Nc1ccccc1C(=O)N1CCOCC1)c1ccc(Cl)cc1	0.0	-1.5	0.0	0.1	-1.3
SMILES	DAX1 inh-1	hgDAF-12 ag	DAX1 inh-2	hcDAF12 agonist	ssDAF-12 act
O=C(NC1CCCCC1)C(C1CC1)n1c(=O)c(-c2ccco2)nc2ccccc21 (configuration not stated)	0.0	-3.3	x	0.1	1.9*
Cc1cc(C)nc(NC(=S)Nc2cccc(F)c2)c1	0.1	4.7	2.6	0.0	-1.4
COc1ccc(NS(=O)(=O)c2ccc(N3C(=O)CCC3=O)cc2)cc1	-1.1	-0.6	4.7*	-1.3	-1.7
O=C(Nc1cccc(F)c1)Nc1ccc2c(c1)CCC2	3.2	8.7	1.4	5.3	-0.2
Nc1[nH]c(C(=O)c2ccccc2)c(-c2ccc3ccccc3c2)c1C(=O)NCc1ccc(F)cc1	1.1	-3.1	x	-0.3	0.0
Cc1ccc(NC(=O)CN2CCC(NC(=O)Cc3ccccc3)CC2)c(C)c1	-0.2	1.8	2.2	-1.1	1.2*
Nc1nc(SCn2nnc3ccccc3c2=O)n[nH]1	1.4	-1.0	6.8*	0.8	-1.7
C[C@H](NC(=O)C[C@@H]1C[C@@H]2c3cc(NC(=O)C4CCC4)ccc3O[C@@H]2[C@@H](CO)O1)c1ccccc1	-1.5	1.2	x	-1.7	-1.2
O=C1COc2ccccc2C(c2nnnn2-c2ccc3ccccc3c2)N1C1CC1 (configuration not stated)	-0.9	0.9	x	-1.6	-0.2
CSCCC(NC(N)=O)C(=O)Nc1cccc(C#N)c1 (configuration not stated)	0.0	3.7	5.1*	-0.5	-1.8
COCC(C)NC(=O)NC(=O)c1ccc(Cl)cc1 (configuration not stated)	1.6	0.3	-0.4	0.0	1.1*
C/C(=N\NC(=S)Nc1cc(S(=O)(=O)N2CCOCC2)ccc1Cl)c1ccc(N2CCOCC2)cc1	-0.3	-2.3	-2.5	-1.9	-1.6
COc1ccc(CCNC(=O)C/C(C)=N/NC(=O)c2cnccn2)cc1	4.2*	4.9	0.8	2.5	-0.9
CSc1cccc(NC(=S)N(CCC(C)C)C(C)c2ccncc2)c1 (configuration not stated)	0.1	2.6	4.7*	-0.1	-0.9
O=C(NC(=S)Nc1ccccc1Cl)c1cncc(C#Cc2ccccc2)c1	0.1	-0.7	4.4*	-1.5	-0.9
COc1ccc2nc(NC(=O)c3ccccc3C(=O)O)sc2c1	0.6	2.8	-0.5	5.7*	0.0
O=C(c1cc(-c2ccc(F)cc2)on1)N1CCCC1	2.5	13.1*	0.8	3.5	-0.9
Cc1ccc(OCCCC(=O)Nc2nc3ccccc3[nH]2)cc1	-0.1	0.9	0.4	-0.7	-1.4
COC(=O)[C@]12C[C@H](CC(=O)NCCC(C)C)C(=O)N(Cc3ccco3)C1=C[C@H](C1CCCC1)O[C@@H]2C	-0.3	0.1	x	-2.2	-0.8
Cc1cccc(S(=O)(=O)N2CCC[C@H]2C(=O)N2CCC[C@@H]2C(=O)NCc2ccccc2)c1	-0.8	-1.8	x	0.1	-1.1
S=C(N/N=C/c1ccc(Br)cc1)N1CCCCC1	2.4	9.8	6.7*	2.8	1.2*
c1cc2ccn(CC3CC3)c2cc1-c1ccc2ccn(CC3CC3)c2c1	-1.6	2.2	x	1.6	-0.9
O=c1[nH]c2cc3c(cc2cc1CN(Cc1cccnc1)Cc1nnnn1Cc1ccco1)OCCO3	0.3	1.6	0.9	-0.7	-0.8
O=c1c2ccccc2n(Cc2ccco2)n1[C@@H](Cc1ccccc1)Cn1cc(-c2ccc(-c3ccccc3)cc2)nn1	2.0	1.8	x	-0.8	-1.5
CCn1c(=O)c(C(=O)NNS(=O)(=O)c2ccc(Br)cc2)c(O)c2ccccc21	0.6	3.0	8.6*	1.4	-0.1
COC(=O)[C@]12C[C@H](CC(=O)NCc3cccs3)C(=O)N(CCC3=CCCCC3)C1=C[C@H](COCc1ccccc1)O[C@@H]2C	-0.4	2.2	x	-0.5	-0.9
CC1=CC(c2ccccc2)n2nnnc2N1 (configuration not stated)	-0.2	2.8	10.6*	-0.8	-0.5
O=C(Cc1ccc(NC(=O)C2CCCN(C(=O)c3ccccc3)C2)cc1)Nc1cccc(C(=O)N2CCCC2)c1 (configuration not stated)	-0.7	3.6	x	-0.7	-1.2
